{
  "source": "PubChem BioAssay",
  "data": [
    {"assay": "probe aNOTCH2 binding on compound microarray – biochemical, small-molecule microarray, 635/667 nm fluorescence, primary screen (AID 1121);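 also: score merges feature fluorescence read at 667 nm with its signal to noise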", "conditions": "higher = more signal", "values": [
      {"smiles": "CCN(CC)c1ccc(N2CC=CC34O[C@@H]5C=CCOC(=O)[C@@H]5[C@H]3C(=O)N(CCO)[C@@H]4C2=O)cc1", "note": "(stereo not given in full)", "composite z-score": -0.24},
      {"smiles": "CCOC(=O)C1=CC[C@@H](c2ccccc2)N(S(=O)(=O)C[Si](C)(C)C)[C@H]1c1ccccc1", "composite z-score": -0.0079},
      {"smiles": "CN(C)CCCC[C@@H]1NC(=O)[C@@H]2C[C@H](C(=O)NCc3ccc(F)cc3)[C@H](c3ccc(O)cc3)N2C1=O", "composite z-score": -0.0974},
      {"smiles": "C=CCOC(=O)[C@H]1[C@@H]2C(=O)O[C@@H](c3ccccc3)[C@@H](c3ccccc3)N2[C@@H](c2ccc(OCCOC(=O)[C@@H]3C[C@@H]4C(=O)N[C@@H](CC(C)C)C(=O)N4[C@@H]3c3ccc(O)cc3)cc2)[C@]12C(=O)Nc1ccc(I)cc12", "composite z-score": -0.0486},
      {"smiles": "COCCCNC(=O)[C@@H]1c2ccccc2C(=O)N(C2CCCCC2)[C@H]1c1ccc(CO)cc1", "composite z-score": -0.106},
      {"smiles": "CN(C)CCCC[C@@H]1NC(=O)[C@H]2C[C@@H](C(=O)NCc3ccc(F)cc3)[C@@H](c3ccc(O)cc3)N2C1=O", "composite z-score": -0.0423},
      {"smiles": "COc1ccc(C#Cc2ccc3c(c2)[C@]2(C(=O)N3)[C@H](C(=O)Nc3nc4ccccc4s3)[C@H]3C(=O)O[C@H](c4ccccc4)[C@H](c4ccccc4)N3[C@@H]2c2ccc(OCCO)cc2)cc1", "composite z-score": -0.0486},
      {"smiles": "C=CCC(OC(C)=O)[C@@H]1[C@@H](N(Cc2ccc(-c3cccc(C(F)(F)F)c3)o2)C(=O)c2cccc3ccccc23)c2cc(OCCCO)ccc2N1C(=O)c1ccc2ccccc2n1", "note": "(stereo not given in full)", "composite z-score": -0.103},
      {"smiles": "C[N+](C)(C)CCCC[C@@H]1NC(=O)[C@H]2C[C@@H](C(=O)NCCCCCNC(=O)CS)[C@@H](c3ccc(O)cc3)N2C1=O", "composite z-score": -0.158},
      {"smiles": "C=CCC(OC(C)=O)[C@@H]1[C@@H](N(Cc2cccc3ccccc23)C(=O)c2cccc3ccccc23)c2cc(OCCCO)ccc2N1C(=O)Cc1ccc2ccccc2c1", "note": "(stereo not given in full)", "composite z-score": -0.147},
      {"smiles": "COc1ccc(C(O)C2C=CC3C(=O)N(C)C(=O)C3N2Nc2ccc([N+](=O)[O-])cc2[N+](=O)[O-])cc1OCc1ccccc1", "note": "(stereo not given)", "composite z-score": 0.29},
      {"smiles": "COCCOC(=O)N1C(=O)[C@@]2(c3cc(C#CCC(C(=O)OC)C(=O)OC)ccc31)[C@H](C(=O)N1CCc3cc(OC)c(OC)cc3C1)[C@H]1C(=O)O[C@H](c3ccccc3)[C@H](c3ccccc3)N1[C@@H]2c1ccc(O)cc1", "composite z-score": -0.0715},
      {"smiles": "C=CCNC(=O)[C@@H]1[C@H]2C(=O)O[C@H](c3ccccc3)[C@H](c3ccccc3)N2[C@H](c2ccc(O)cc2)[C@@]12C(=O)Nc1ccc(C#CC3(O)CCCCCC3)cc12", "composite z-score": -0.179},
      {"smiles": "COCCOC(=O)N1C(=O)[C@@]2(c3ccccc31)[C@H](C(=O)N1CCCCCCC1)[C@H]1C(=O)O[C@H](c3ccccc3)[C@H](c3ccccc3)N1[C@@H]2c1ccc(O)cc1", "composite z-score": 0.95},
      {"smiles": "N#Cc1ccc(C(O)C2C=CC3C(=O)NC(=O)C3N2Nc2ccccn2)cc1", "note": "(stereo not given)", "composite z-score": -0.0907},
      {"smiles": "CC(C)C[C@H]1NC(=O)[C@@]23C(=O)N[C@@H](Cc4ccccc4)C2[C@H](C)[C@@]2(C)O[C@H]2C3/C=C/C/C=C\\CNC(=O)[C@@H]2CCCN2C1=O", "note": "(stereo not given in full)", "composite z-score": -0.176},
      {"smiles": "CCCC[C@@H]1C[C@H]1[C@@H](NC(=O)Cc1ccccc1)c1ccc(Cl)cc1", "composite z-score": -0.129},
      {"smiles": "NC(=O)N1C(=O)C2C(C1=O)C1C=C(CCCO)C2C(c2ccc(CN3CCCC3)cc2)N1Cc1cccc(OC(F)(F)F)c1", "note": "(stereo not given)", "composite z-score": -0.0148},
      {"smiles": "CCOC(=O)C[C@H]1[C@H](OC(=O)c2ccc(C(=O)c3ccccc3)cc2)[C@@H](NC(=O)c2ccc3ccccc3c2)c2cc(OCCCO)ccc2N1C(=O)c1ccc2ccccc2n1", "composite z-score": 0.0683},
      {"smiles": "O=C1NC(=O)C2C1C=CC(C(O)c1ccc(F)cc1)N2Nc1ccccn1", "note": "(stereo not given)", "composite z-score": -0.0771},
      {"smiles": "COc1ccc([Si](C)(C)[C@H]2[C@H](CC(=O)N3Cc4ccccc4C[C@H]3CO)O[C@@]3(C(=O)N(Cc4cccc(N5C(=O)c6cccc7cccc5c67)c4)c4ccccc43)[C@@H]2C)cc1", "composite z-score": -0.114},
      {"smiles": "COC(=O)[C@@]1(Cc2ccccc2)[C@@H]2[C@@H](CC(=O)[C@H]2CC(=O)C(=O)N(C)C)CN1C(=O)c1ccccc1", "composite z-score": -0.0928},
      {"smiles": "COC(=O)[C@]1(CO)N=C(c2ccc(OCCCO)cc2)O[C@@H]1c1ccccc1CN=[N+]=[N-]", "composite z-score": -0.127},
      {"smiles": "CC(C)CNC(=O)[C@@H]1c2ccccc2C(=O)N(C(C)C)[C@H]1c1ccc(CO)cc1", "composite z-score": -0.0454},
      {"smiles": "Cc1c(NC(=O)/C(C#N)=C/c2ccc(Cl)cc2)c(=O)n(-c2ccccc2)n1C", "composite z-score": -0.145},
      {"smiles": "O=C1c2ccccc2[C@](Cc2ccccc2I)(C(=O)O)[C@H](c2ccc(CO)cc2)N1Cc1ccccc1", "composite z-score": -0.112},
      {"smiles": "CCC[C@@H]1C=C(C(=O)OCC)[C@H](c2ccccc2)N1S(=O)(=O)c1ccc(C)cc1", "composite z-score": 0.273},
      {"smiles": "COCCOC(=O)N1C(=O)[C@@]2(c3cc(C#CCC(C(=O)OC)C(=O)OC)ccc31)[C@H](c1ccc(OCCO)cc1)N1[C@H](c3ccccc3)[C@H](c3ccccc3)OC(=O)[C@H]1[C@@H]2C(=O)N1CCCCCCC1", "composite z-score": 0.597},
      {"smiles": "CCOC(=O)C[C@H]1[C@H](OC(=O)c2ccc(-c3ccccc3)cc2)[C@@H](NC(=O)CC(C)C)c2cc(OCCCO)ccc2N1C(=O)Cc1ccc(OC)cc1", "composite z-score": 0.0426},
      {"smiles": "COCCOC(=O)N1C(=O)[C@@]2(c3cc(C#CCC(C(=O)OC)C(=O)OC)ccc31)[C@H](C(N)=O)[C@H]1C(=O)O[C@H](c3ccccc3)[C@H](c3ccccc3)N1[C@@H]2c1ccc(OCCO)cc1", "composite z-score": -0.0984},
      {"smiles": "C=CCC(OC(C)=O)[C@@H]1[C@@H](N(Cc2ccc(-c3cccc(C(F)(F)F)c3)o2)C(=O)c2cccc3ccccc23)c2cc(OCCCO)ccc2N1C(=O)c1ccc2ccccc2c1", "note": "(stereo not given in full)", "composite z-score": -0.12},
      {"smiles": "COC(=O)[C@@]1(Cc2ccccc2)[C@H]2c3cc(C(=O)N4CCCC4)n(Cc4ccc(C(F)(F)F)nc4)c3C[C@H]2CN1C(=O)c1ccccc1", "composite z-score": 0.292},
      {"smiles": "C=CC[C@@]1(C(=O)O)N=C(c2ccc(OCCCO)cc2)O[C@@H]1c1ccccc1CN=[N+]=[N-]", "composite z-score": -0.147},
      {"smiles": "COc1ccc([Si](C)(C)[C@H]2[C@H](CCn3cc([C@H](O)c4ccccc4)nn3)O[C@@]3(C(=O)N(C)c4c(Br)cc(C)cc43)[C@@H]2C)cc1", "composite z-score": -0.103},
      {"smiles": "CC1(C)OC[C@@]23C=C(Br)[C@@H](C[C@H]12)[C@@]1(CO1)C3=O", "composite z-score": -0.189}
    ]}
  ]
}
